Data on 38 compounds can be found in PubChem BioAssay (EPA / NIEHS).

Active and inactive are the calls of the source. Rule for the calls: active = hit-call score of the fitted dose curve at least 0.9, where 1 is the maximum; inactive = score below 0.9.

One experiment can be described thus: ATG_TAL_CIS: Attagene CIS-FACTORIAL HepG2 Assay for human TAL Basal Promoter (AID 2282966).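 Note: background control endpoint measuring basal TAL promoter reporter mRNA not a specific factor.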 The note with it: HepG2 Attagene cis-factorial TAL promoter reporter; actives raise or lower the signal. In a few lines:
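Steps: transfect HepG2 with multiple reporter transcription units; dose 24 h; isolate RNA, reverse-transcribe, PCR-amplify, label with 6-FAM, digest with HpaI; resolve by capillary electrophoresis. Bidirectional fitting against DMSO baseline.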
Take `C=CC(C)(CCC=C(C)C)OC=O` (centres undefined): the compound was classed as inactive.
The same measure, in the same setting: next, `Nc1cc([N+](=O)[O-])ccc1O`: “inactive”; `CCc1c(C)cc(N)c(CC)c1N`: “inactive”.
Still for that read-out and setting: then `O=P(c1ccccc1)(c1ccccc1)c1ccccc1`, with “inactive”; and `CCCCc1ccc(N)cc1`, with “inactive”; and `O=S(=O)(O)c1cccc2c(S(=O)(=O)O)cccc12`, with “inactive”.
Same read-out and setting: next, `CCCCC(CC)COC(=O)/C=C\C(=O)OCC(CC)CCCC` (centres undefined): “inactive”; `CCCCOCCOCCSC#N`: “inactive”; `COC(=O)OC`: “inactive”.
As to `Clc1sc(Cl)c(Cl)c1Cl`, the result was inactive.
As to `O=C1OC2(c3cc(Br)c(O)c(Br)c3Oc3c2cc(Br)c(O)c3Br)c2c(Cl)c(Cl)c(Cl)c(Cl)c21`, the AC50 (as a rule, the midpoint of the concentration-response curve, whichever way the signal moves) is 26.1 µM (active).
`CN(C)CCCN`: the outcome was inactive.
On to `CC1(C)OC[C@@H]2O[C@@]3(C(=O)O)OC(C)(C)O[C@H]3[C@@H]2O1`, for which the call was inactive.
Consider `C[Si](O[Si](C)(C)C)O[Si](C)(C)C`, for which the outcome was inactive.
Same read-out and setting: next, `Cc1ccc(C=O)s1`: “inactive”.
As to `CC(CCO)CCCC(C)(C)O` (centres undefined), the compound was classed as inactive.
Still for that read-out and setting: next, `CC(=O)OCC=Cc1ccccc1`: “inactive”.
Turning to `CC1=CCC2C(C1)C2(C)C` (centres undefined), the compound was called inactive.
Still for that read-out and setting: then `CCCC(C)C=O` (centres undefined), with “inactive”; and `CCCCCCCCCCCCCCCCCC(=O)OCC(CC)CCCC` (centres undefined), with “inactive”; and `NCCNCCN`, with “inactive”.
In the case of `C=C(C)C(=O)Nc1ccc(Cl)c(Cl)c1`, the outcome was inactive.
The same measure, in the same setting: then `COC(=O)c1ccc(C)cc1`, with “inactive”.
`Nc1cccc(S(=O)(=O)c2cccc(N)c2)c1`: the outcome was inactive.
For `O=C1c2ccccc2C(=O)N1SC1CCCCC1`, the AC50 is 60.1 µM (active).
`CCCC(=O)C(C)=O`: the compound was classed as inactive.
Still for that read-out and setting: next, `C=O`: “inactive”; `NNc1nc(-c2ccc(N)cc2)cs1`: “inactive”.
For `CC(C)c1ccc(C(C)C)cc1`, the compound was classed as inactive.
Same read-out and setting: next, `Cc1ccc(Nc2ccc(O)c3c2C(=O)c2ccccc2C3=O)cc1`: “inactive”; `COCCOCCOCCOCCOCCO`: “inactive”; `Cc1ccc2sc3cccc(C)c3c2c1`: “inactive”.
Still for that read-out and setting: next, `CNC[C@H](O)c1cccc(O)c1`: “inactive”; `CC(C)c1cccc(O)c1`: “inactive”.
On the same count and under the same terms, next, `CCCCCC(=O)OCCc1ccccc1`: “inactive”.
On to `COc1ccc(OC)c(OC)c1`, for which the compound was called inactive.
Still for that read-out and setting: then `CNC(=O)Oc1ccc2c(c1)[C@]1(C)CCN(C)[C@@H]1N2C`, with “inactive”.
Still for that read-out and setting: next, `CCOC(=S)SSC(=S)OCC`: “inactive”.

Another experiment is described as follows: ATG_TGFb_CIS: Attagene CIS-FACTORIAL HepG2 Assay for human Transforming Growth Factor (TGF) (AID 2282967). The note with it: HepG2 Attagene CIS TGFb reporter, mRNA transcription; actives raise or lower the signal. The method, boiled down: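 HepG2 cells transiently transfected with cis-promoter-driven multiplexed reporter units; 24 h compound exposure. Reporter mRNA measured by RT-PCR, 6-FAM labeling, HpaI digestion and capillary electrophoresis; bidirectional fit versus DMSO baseline.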
On to `C=CC(C)(CCC=C(C)C)OC=O` (centres undefined), for which the compound was called inactive.
Same read-out and setting: next, `Nc1cc([N+](=O)[O-])ccc1O`: “inactive”; `CCc1c(C)cc(N)c(CC)c1N`: “inactive”; `O=P(c1ccccc1)(c1ccccc1)c1ccccc1`: “inactive”.
The same measure, in the same setting: next, `CCCCc1ccc(N)cc1`: “inactive”; `O=S(=O)(O)c1cccc2c(S(=O)(=O)O)cccc12`: “inactive”.
On the same count and under the same terms, next, `CCCCC(CC)COC(=O)/C=C\C(=O)OCC(CC)CCCC` (centres undefined): “inactive”; `CCCCOCCOCCSC#N`: “inactive”.
Take `COC(=O)OC`: the compound was called inactive.
With `Clc1sc(Cl)c(Cl)c1Cl`, the call was inactive.
Consider `O=C1OC2(c3cc(Br)c(O)c(Br)c3Oc3c2cc(Br)c(O)c3Br)c2c(Cl)c(Cl)c(Cl)c(Cl)c21`, for which the half-maximal activity concentration (AC50) is 58.4 µM (active).
On to `CN(C)CCCN`, for which the outcome was inactive.
Same read-out and setting: then `CC1(C)OC[C@@H]2O[C@@]3(C(=O)O)OC(C)(C)O[C@H]3[C@@H]2O1`, with “inactive”; and `C[Si](O[Si](C)(C)C)O[Si](C)(C)C`, with “inactive”.
On the same count and under the same terms, then `Cc1ccc(C=O)s1`, with “inactive”.
On to `CC(CCO)CCCC(C)(C)O` (centres undefined), for which the outcome was inactive.
On the same count and under the same terms, then `CC(=O)OCC=Cc1ccccc1`, with “inactive”; and `CC1=CCC2C(C1)C2(C)C` (centres undefined), with “inactive”.
The same measure, in the same setting: then `CCCC(C)C=O` (centres undefined), with “inactive”; and `CCCCCCCCCCCCCCCCCC(=O)OCC(CC)CCCC` (centres undefined), with “inactive”.
On the same count and under the same terms, then `NCCNCCN`, with “inactive”.
For the compound `C=C(C)C(=O)Nc1ccc(Cl)c(Cl)c1`, the outcome was inactive.
Still for that read-out and setting: next, `COC(=O)c1ccc(C)cc1`: “inactive”; `Nc1cccc(S(=O)(=O)c2cccc(N)c2)c1`: “inactive”.
In the case of `O=C1c2ccccc2C(=O)N1SC1CCCCC1`, the AC50 is 144 µM (active).
Regarding `CCCC(=O)C(C)=O`, the outcome was inactive.
As for `C=O`, the result was inactive.
The same measure, in the same setting: then `NNc1nc(-c2ccc(N)cc2)cs1`, with “inactive”.
In the case of `CC(C)c1ccc(C(C)C)cc1`, the concentration at half-maximal activity (AC50) is 171 µM (active).
Turning to `Cc1ccc(Nc2ccc(O)c3c2C(=O)c2ccccc2C3=O)cc1`, the outcome was inactive.
Turning to `COCCOCCOCCOCCOCCO`, the compound was called inactive.
The same measure, in the same setting: next, `Cc1ccc2sc3cccc(C)c3c2c1`: “inactive”; `CNC[C@H](O)c1cccc(O)c1`: “inactive”.
Take `CC(C)c1cccc(O)c1`: the compound was classed as inactive.
In the case of `CCCCCC(=O)OCCc1ccccc1`, the compound was classed as inactive.
On the same count and under the same terms, then `COc1ccc(OC)c(OC)c1`, with “inactive”; and `CNC(=O)Oc1ccc2c(c1)[C@]1(C)CCN(C)[C@@H]1N2C`, with “inactive”.
Still for that read-out and setting: next, `CCOC(=S)SSC(=S)OCC`: “inactive”.

The next experiment is described as follows: ATG_VDRE_CIS: Attagene CIS-FACTORIAL HepG2 Assay for human Vitamin D Receptor Element (VDRE) (AID 2282968). The settings on record: HepG2 VDRE cis-reporter transcription, actives raise or lower the signal. In a few lines:
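In transiently transfected HepG2 liver cells, gain or loss of reporter mRNA after 24 h exposure is scored relative to DMSO, using fluorescence detection by capillary electrophoresis of RT-PCR products.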
Take `C=CC(C)(CCC=C(C)C)OC=O` (centres undefined): the compound was called inactive.
Still for that read-out and setting: next, `Nc1cc([N+](=O)[O-])ccc1O`: “inactive”; `CCc1c(C)cc(N)c(CC)c1N`: “inactive”.
Turning to `O=P(c1ccccc1)(c1ccccc1)c1ccccc1`, the half-maximal activity concentration (AC50) is 13.1 µM (active).
As for `CCCCc1ccc(N)cc1`, the outcome was inactive.
Regarding `O=S(=O)(O)c1cccc2c(S(=O)(=O)O)cccc12`, the compound was classed as inactive.
Still for that read-out and setting: next, `CCCCC(CC)COC(=O)/C=C\C(=O)OCC(CC)CCCC` (centres undefined): “inactive”; `CCCCOCCOCCSC#N`: “inactive”.
Regarding `COC(=O)OC`, the compound was classed as inactive.
Same read-out and setting: next, `Clc1sc(Cl)c(Cl)c1Cl`: “inactive”.
With `O=C1OC2(c3cc(Br)c(O)c(Br)c3Oc3c2cc(Br)c(O)c3Br)c2c(Cl)c(Cl)c(Cl)c(Cl)c21`, the half-maximal activity concentration (AC50) is 16.4 µM (active).
For `CN(C)CCCN`, the compound was called inactive.
On the same count and under the same terms, then `CC1(C)OC[C@@H]2O[C@@]3(C(=O)O)OC(C)(C)O[C@H]3[C@@H]2O1`, with “inactive”; and `C[Si](O[Si](C)(C)C)O[Si](C)(C)C`, with “inactive”; and `Cc1ccc(C=O)s1`, with “inactive”.
For the compound `CC(CCO)CCCC(C)(C)O` (centres undefined), the call was inactive.
On the same count and under the same terms, then `CC(=O)OCC=Cc1ccccc1`, with “inactive”; and `CC1=CCC2C(C1)C2(C)C` (centres undefined), with “inactive”; and `CCCC(C)C=O` (centres undefined), with “inactive”.
`CCCCCCCCCCCCCCCCCC(=O)OCC(CC)CCCC` (centres undefined): the call was inactive.
On to `NCCNCCN`, for which the compound was called inactive.
`C=C(C)C(=O)Nc1ccc(Cl)c(Cl)c1`: the AC50 is 20.6 µM (active).
Consider `COC(=O)c1ccc(C)cc1`, for which the call was inactive.
In the case of `Nc1cccc(S(=O)(=O)c2cccc(N)c2)c1`, the compound was called inactive.
The same measure, in the same setting: then `O=C1c2ccccc2C(=O)N1SC1CCCCC1`, with “inactive”; and `CCCC(=O)C(C)=O`, with “inactive”; and `C=O`, with “inactive”.
Turning to `NNc1nc(-c2ccc(N)cc2)cs1`, the outcome was inactive.
Same read-out and setting: next, `CC(C)c1ccc(C(C)C)cc1`: “inactive”; `Cc1ccc(Nc2ccc(O)c3c2C(=O)c2ccccc2C3=O)cc1`: “inactive”.
Regarding `COCCOCCOCCOCCOCCO`, the outcome was inactive.
As to `Cc1ccc2sc3cccc(C)c3c2c1`, the compound was classed as inactive.
On to `CNC[C@H](O)c1cccc(O)c1`, for which the outcome was inactive.
Still for that read-out and setting: then `CC(C)c1cccc(O)c1`, with “inactive”.
Same read-out and setting: next, `CCCCCC(=O)OCCc1ccccc1`: “inactive”; `COc1ccc(OC)c(OC)c1`: “inactive”.
As for `CNC(=O)Oc1ccc2c(c1)[C@]1(C)CCN(C)[C@@H]1N2C`, the result was inactive.
On the same count and under the same terms, next, `CCOC(=S)SSC(=S)OCC`: “inactive”.
